Results filed as inconclusive are left out. Entries that show only a call come without a potency. Activity calls are given as the source filed them. Unless noted, calls follow the shape of the full dose curve.

Sequence of Calcium and integrin-binding protein 1 (Homo sapiens) (Q99828 whole entry, looked up): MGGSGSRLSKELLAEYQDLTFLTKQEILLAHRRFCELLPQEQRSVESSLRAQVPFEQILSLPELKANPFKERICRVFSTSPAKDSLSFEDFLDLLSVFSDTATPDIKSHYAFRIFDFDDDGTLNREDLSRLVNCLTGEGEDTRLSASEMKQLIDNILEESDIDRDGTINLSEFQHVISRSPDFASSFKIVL
Sequence of Cytochrome P450 2C9 (Homo sapiens) (P11712 whole entry, looked up): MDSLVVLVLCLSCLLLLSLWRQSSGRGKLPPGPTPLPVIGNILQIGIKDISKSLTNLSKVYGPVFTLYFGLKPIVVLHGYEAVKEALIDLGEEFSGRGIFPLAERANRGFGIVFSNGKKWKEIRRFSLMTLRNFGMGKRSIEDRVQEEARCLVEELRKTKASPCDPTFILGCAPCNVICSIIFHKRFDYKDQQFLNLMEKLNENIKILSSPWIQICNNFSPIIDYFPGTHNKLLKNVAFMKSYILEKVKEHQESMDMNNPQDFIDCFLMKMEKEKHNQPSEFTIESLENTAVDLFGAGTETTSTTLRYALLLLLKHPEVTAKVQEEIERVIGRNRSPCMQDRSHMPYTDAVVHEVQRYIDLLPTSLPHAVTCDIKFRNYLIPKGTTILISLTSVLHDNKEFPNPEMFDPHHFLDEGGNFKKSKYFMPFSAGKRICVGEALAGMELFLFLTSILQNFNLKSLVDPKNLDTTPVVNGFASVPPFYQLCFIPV

The target in the first assay is Calcium and integrin-binding protein 1 (Homo sapiens) (UniProt Q99828). Nature of the assay: Primary qHTS for Identification of Calcium Integrin Binding Protein 1 (CIB1) Competitor (AID 1508620; active = well fitted curve in the direction sought with a large enough effect; an effect the other way counts as inactive or inconclusive;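 also: GST tagged CIB1 binding a fluorescein labelled alphaIIb integrin peptide tracer; top concentration of the series differs between compounds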). The settings on record: CIB1-GST / FITC-alphaIIb peptide fluorescence polarization; series mostly up to 114 µM. Put shortly:
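Fluorescence polarization competition: CIB1-GST (1 uM final) preincubated with compound 15 min at room temperature, then FITC-labeled alphaIIb peptide (100 nM final) added for another 15 min. Polarization read at Ex 480/Em 540.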
(qHTS replaces the single test concentration by a dilution series.)
For the molecule `CC[C@H]1CN2CC[C@H]1C[C@@H]2[C@@H](O)c1ccnc2ccc(OC)cc12`, the Potency result is “inactive”.
Still for that read-out and setting: for `COc1cc2c(cc1OC)[C@@]13CCN4CC5=CCO[C@H]6CC(=O)N2[C@H]1[C@H]6[C@H]5C[C@H]43` the value was “inactive”; for `O=C1C[C@@H]2OCC=C3CN4CC[C@]56c7ccccc7N1[C@H]5[C@H]2[C@H]3C[C@H]46`, “inactive”.

For another assay, the target named is Cytochrome P450 2D6 (Homo sapiens) (UniProt P10635). The experiment in a line: Cytochrome P450 family 2 subfamily D member 6 (CYP2D6) small molecule antagonists: luciferase biochemical (cell-free) qHTS assay (AID 1645840; active = well fitted curve in the direction sought with a large enough effect in the repeat runs; an effect the other way counts as inactive or inconclusive; also: nearly all actives have a fitted effect of over 55% in size; also: potency is read from the fitted curve at half-maximal effect). The note with it: P450-Glo CYP2D6 enzyme, luciferin luminescence, 1 h; series mostly up to 57.4 µM. Put shortly: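 P450-Glo CYP2D6 system: proluciferin substrate converted by enzyme to luciferin, read by luminescence proportional to activity. Enzyme-substrate mix with compound 10 min at room temperature, then NADPH regeneration 1 h before detection reagent.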
Sequence of Cytochrome P450 2D6 (Homo sapiens) (P10635 whole entry, looked up): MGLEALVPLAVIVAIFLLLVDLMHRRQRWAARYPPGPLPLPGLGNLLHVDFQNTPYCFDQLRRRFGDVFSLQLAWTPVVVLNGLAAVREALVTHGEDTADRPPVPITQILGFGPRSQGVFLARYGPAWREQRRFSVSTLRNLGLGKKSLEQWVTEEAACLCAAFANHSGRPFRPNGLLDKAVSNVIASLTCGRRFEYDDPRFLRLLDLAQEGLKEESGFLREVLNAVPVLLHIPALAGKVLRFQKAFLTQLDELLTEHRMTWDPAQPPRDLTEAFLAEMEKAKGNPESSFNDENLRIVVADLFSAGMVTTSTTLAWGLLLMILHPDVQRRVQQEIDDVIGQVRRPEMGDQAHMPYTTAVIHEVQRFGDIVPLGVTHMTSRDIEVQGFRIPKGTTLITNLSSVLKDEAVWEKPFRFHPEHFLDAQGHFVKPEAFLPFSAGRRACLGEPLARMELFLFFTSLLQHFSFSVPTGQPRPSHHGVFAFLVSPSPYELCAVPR
Take `ClC1C(Cl)C(Cl)C(Cl)C(Cl)C1Cl` (centres undefined): the Potency result is “inactive”.
As to `CCNCC(O)c1cccc(O)c1` (centres undefined), the Potency entry was “inactive”.
Turning to `NCC(O)c1cccc(O)c1` (centres undefined), the Potency result was “inactive”.
Regarding `CCCCNCC(O)c1ccc(O)cc1` (centres undefined), the Potency is 9.52 µM (active).
Still for that read-out and setting: for `O=[N+]([O-])c1cc(I)c(O)c(I)c1` the value was “inactive”; for `CC1CCC(C(C)C)C(OC(=O)c2ccccc2N)C1` (centres undefined), “inactive”.
On to `CCOC(=O)c1ccccc1C(=O)OCC`, for which the Potency result was “inactive”.
On the same count and under the same terms, for `COc1ccc(OC)c(C(O)C(C)N)c1` (centres undefined) the value was “inactive”.
Same read-out and setting: for `O=[N+]([O-])C(Br)(CO)CO` the value was “inactive”.

Another assay has as its target Cytochrome P450 2C9 (Homo sapiens) (UniProt P11712). Nature of the assay: Cytochrome P450 family 2 subfamily C member 9 (CYP2C9) small molecule antagonists: luciferase biochemical (cell-free) qHTS assay (AID 1645842; active = well fitted curve in the direction sought with a large enough effect in the repeat runs; an effect the other way counts as inactive or inconclusive; also: nearly all actives have a fitted effect of over 55% in size; also: potency is read from the fitted curve at half-maximal effect). The note with it: P450-Glo CYP2C9 enzyme assay, luciferin luminescence; series mostly up to 57.4 µM. Put shortly: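 P450-Glo CYP2C9 system: proluciferin substrate with enzyme in mix containing 0.4% BSA, 10 min at room temperature, then NADPH regeneration solution added and incubated 1 h at 37C. Detection reagent stopped reaction; luminescence read after 20 min as RLU.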
As to `O=C1C2CC=CCC2C(=O)N1SC(Cl)(Cl)Cl` (centres undefined), the Potency is 6.74 µM (active).
Still for that read-out and setting: the result for `ClC1C(Cl)C(Cl)C(Cl)C(Cl)C1Cl` (centres undefined) reads “inactive”; that for `CCNCC(O)c1cccc(O)c1` (centres undefined), “inactive”.
As to `NCC(O)c1cccc(O)c1` (centres undefined), the Potency result was “inactive”.
Still for that read-out and setting: for `CCCCNCC(O)c1ccc(O)cc1` (centres undefined) the value was “inactive”.
On the same count and under the same terms, for `CC1CCC(C(C)C)C(OC(=O)c2ccccc2N)C1` (centres undefined) the value was 2.68 µM (active); for `COc1ccc(OC)c(C(O)C(C)N)c1` (centres undefined), “inactive”.
On the same count and under the same terms, the result for `O=[N+]([O-])C(Br)(CO)CO` reads 6.74 µM (active).

Test system in another assay: not listed separately
The experiment in a line: Cytotoxicity counterscreen for inhibitors of SARS-CoV-2 cell entry (AID 1645845). Also: nearly all actives have a fitted effect of over 50% in size. The settings on record: cell viability (SARS-CoV-2 entry assay cells); series mostly up to 57.1 µM. Put shortly:
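After a 15 min room-temperature ATPLite 1step step, luminescence reflected ATP remaining in HEK293-ACE2 cells exposed to compound for 1 h plus 48 h at 37 C, with percent activity set by cell and no-cell controls.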
For orientation: Counterscreens check selectivity or assay interference.
As for `CCNC1(c2cccs2)CCCCC1=O` (centres undefined), the result was inactive.
Same read-out and setting: the result for `C[C@]12CCC(=O)C=C1C=C[C@@H]1[C@@H]2CC[C@@]2(C)[C@H]1CC[C@@]2(O)CCC(=O)O` reads “inactive”.
The same measure, in the same setting: the result for `CCCC(=O)OC(C(Cl)(Cl)Cl)P(=O)(OC)OC` (centres undefined) reads “inactive [at 114 µM]”.
Still for that read-out and setting: for `C[C@@H]([C@H](O)c1ccccc1)N(C)C` the value was “inactive”; for `FC(F)OC(F)(F)C(F)Cl` (centres undefined), “inactive”; for `CC(N)Cc1ccc(O)cc1` (centres undefined), “inactive”.
In the case of `ClC1C(Cl)C(Cl)C(Cl)C(Cl)C1Cl` (centres undefined), the call was inactive.
Still for that read-out and setting: the result for `CCNCC(O)c1cccc(O)c1` (centres undefined) reads “inactive”.
Still for that read-out and setting: for `CC(=O)O[C@H]1CC[C@H]2[C@@H]3CCC4=CC(=O)CCC4=C3C=C[C@]12C` the value was “inactive”; for `NCC(O)c1cccc(O)c1` (centres undefined), “inactive”; for `Cn1sc(Cl)cc1=O`, “inactive”.
As to `CC[C@H]1CN2CC[C@H]1C[C@@H]2[C@@H](O)c1ccnc2ccc(OC)cc12`, the call was inactive.
Still for that read-out and setting: the result for `CCCCNCC(O)c1ccc(O)cc1` (centres undefined) reads “inactive”.
Still for that read-out and setting: the result for `CCC1(CC)C(=O)NC(=O)N(C)C1=O` reads “inactive”; that for `O=[N+]([O-])c1ccccc1`, “inactive”.
The same measure, in the same setting: the result for `O=[N+]([O-])c1cc(I)c(O)c(I)c1` reads “inactive”; that for `C[N+]1(C)CCCCC1COC(=O)C(O)(c1ccccc1)c1ccccc1` (centres undefined), “inactive”; that for `O=C(C[C@@H]1NCCC[C@H]1O)Cn1cnc2cc(Br)c(Cl)cc2c1=O`, “inactive”.
Take `CC1CCC(C(C)C)C(OC(=O)c2ccccc2N)C1` (centres undefined): the call was inactive.
The same measure, in the same setting: for `O=C/C=C/c1ccccc1` the value was “inactive”.
Take `C=CC[C@]1(O)CC[C@H]2[C@@H]3CCC4=CCCC[C@@H]4[C@H]3CC[C@@]21C`: the molecule was called inactive.
The same measure, in the same setting: for `COc1cc2c(cc1OC)[C@@]13CCN4CC5=CCO[C@H]6CC(=O)N2[C@H]1[C@H]6[C@H]5C[C@H]43` the value was “inactive”; for `CCOc1ccc2c3c1O[C@H]1[C@@H](O)C=C[C@H]4[C@@H](C2)N(C)CC[C@@]341`, “inactive”; for `CC(C)(O)[C@@H]1[C@H]2OC(=O)[C@@H]1[C@]1(O)C[C@H]3O[C@]34C(=O)O[C@H]2[C@]14C`, “inactive”.
The same measure, in the same setting: for `CCC1(C)CC(=O)NC(=O)C1` the value was “inactive [at 114 µM]”; for `CCC(=O)O[C@@](Cc1ccccc1)(c1ccccc1)[C@@H](C)CN(C)C`, “inactive”; for `C[C@]12CC[C@H]3[C@@H](CCC4=C(O)C(=O)CC[C@@H]43)[C@@H]1CC[C@@H]2OC(=O)CCC1CCCC1`, “inactive”.
Same read-out and setting: the result for `C[C@@H](CO)NC(=O)[C@@H]1C=C2c3cccc4[nH]cc(c34)C[C@H]2N(C)C1` reads “inactive”; that for `CCOC(=O)c1ccccc1C(=O)OCC`, “inactive”; that for `CCN(CC)C(=O)N[C@H]1C[C@@H]2c3cccc4[nH]cc(c34)C[C@H]2N(C)C1`, “inactive”.
`O=C1C[C@@H]2OCC=C3CN4CC[C@]56c7ccccc7N1[C@H]5[C@H]2[C@H]3C[C@H]46`: the outcome was inactive.
Take `CC[N+](C)(CC)CCOC(=O)C(O)(c1ccccc1)c1ccccc1`: the molecule was classed as inactive.
With `COc1ccc(OC)c(C(O)C(C)N)c1` (centres undefined), the molecule was classed as inactive.
Still for that read-out and setting: for `O=[N+]([O-])C(Br)(CO)CO` the value was “inactive”; for `O=C(NCNC(=O)NC1C(=O)NC(=O)N1CO)NC1C(=O)NC(=O)N1CO` (centres undefined), “inactive”.

Test system in a further assay: not listed separately
The experiment in a line: Primary qHTS to identify inhibitors of SARS-CoV-2 cell entry (AID 1645846). Also: nearly all actives have a fitted effect of over 45% in size. Also: potency is read from the fitted curve at half-maximal effect. The settings on record: SARS-CoV-2 pseudovirus cell entry assay, luminescence; activity change, negative = inhibition: at 57.1 µM (top of the series) unless noted; series mostly up to 57.1 µM. Put shortly: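 HEK293-ACE2 (Expi293F, stable hACE2), 1500 cells/well, o/n 37C; cpd 23 nL pin, 1 h; MLV-PP w/ SARS-CoV-2-S (Wuhan-Hu-1, Δ19 C-term); 48 h 37C; Bright-Glo luminescence; normalized vs S-PP and bald PP.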
With `C[C@@H]([C@H](O)c1ccccc1)N(C)C`, the activity change, negative = inhibition was -34.9%.
Consider `ClC1C(Cl)C(Cl)C(Cl)C(Cl)C1Cl` (centres undefined), for which the Potency entry was “inactive”.
Regarding `CCNCC(O)c1cccc(O)c1` (centres undefined), the activity change, negative = inhibition is -13.6%.
Still for that read-out and setting: the result for `CC(=O)O[C@H]1CC[C@H]2[C@@H]3CCC4=CC(=O)CCC4=C3C=C[C@]12C` reads -33.2%; that for `NCC(O)c1cccc(O)c1` (centres undefined), -19.3%.
Same read-out and setting: the result for `Cn1sc(Cl)cc1=O` reads -5.28%.
Take `CC[C@H](C)[C@H]1O[C@]2(C=C[C@@H]1C)C[C@@H]1C[C@@H](C/C=C(\C)[C@@H](O[C@H]3C[C@H](OC)[C@@H](O[C@H]4C[C@H](OC)[C@@H](O)[C@H](C)O4)[C@H](C)O3)[C@@H](C)/C=C/C=C3\CO[C@@H]4[C@H](O)C(C)=C[C@@H](C(=O)O1)[C@]34O)O2`: the Potency was 10 µM (active).
The same measure, in the same setting: the result for `CCCCNCC(O)c1ccc(O)cc1` (centres undefined) reads “inactive”.
As for `O=[N+]([O-])c1ccccc1`, the activity change, negative = inhibition is -19.1%.
The same measure, in the same setting: for `C[N+]1(C)CCCCC1COC(=O)C(O)(c1ccccc1)c1ccccc1` (centres undefined) the value was -8.43%.
The same measure, in the same setting: the result for `CC1CCC(C(C)C)C(OC(=O)c2ccccc2N)C1` (centres undefined) reads -3.33%; that for `O=C/C=C/c1ccccc1`, -22.2%; that for `COc1cc2c(cc1OC)[C@@]13CCN4CC5=CCO[C@H]6CC(=O)N2[C@H]1[C@H]6[C@H]5C[C@H]43`, -18.2%.
`CCC1(C)CC(=O)NC(=O)C1`: the activity change, negative = inhibition is -21.5% [at 114 µM].
Same read-out and setting: the result for `C[C@]12CC[C@H]3[C@@H](CCC4=C(O)C(=O)CC[C@@H]43)[C@@H]1CC[C@@H]2OC(=O)CCC1CCCC1` reads -9.8%.
Regarding `CCOC(=O)c1ccccc1C(=O)OCC`, the Potency result is “inactive”.
Consider `CC[N+](C)(CC)CCOC(=O)C(O)(c1ccccc1)c1ccccc1`, for which the activity change, negative = inhibition is -7.01%.
With `O=[N+]([O-])C(Br)(CO)CO`, the Potency result was “inactive”.
On the same count and under the same terms, for `O=C(NCNC(=O)NC1C(=O)NC(=O)N1CO)NC1C(=O)NC(=O)N1CO` (centres undefined) the value was “inactive”.
